Common to all, as to experiment: DAPPL (digital affinity profiling via proximity ligation, sequencing); 10 mM Tris-HCl pH 7.5, 50 mM NaCl, 1 mM DTT, 4% glycerol, room temperature, 30 min; GST-TFs on glutathione beads, 16-mer random dsDNA library, 0.1% formaldehyde crosslink after washing; high values mean tight binding
Holding throughout (settings): protein: recombinant; tags: N-terminal GST; dsDNA, one strand shown

Experiment [1] concerns the target T1, ERF (Homo sapiens, UniProt P50548 1-548).
T1 sequence: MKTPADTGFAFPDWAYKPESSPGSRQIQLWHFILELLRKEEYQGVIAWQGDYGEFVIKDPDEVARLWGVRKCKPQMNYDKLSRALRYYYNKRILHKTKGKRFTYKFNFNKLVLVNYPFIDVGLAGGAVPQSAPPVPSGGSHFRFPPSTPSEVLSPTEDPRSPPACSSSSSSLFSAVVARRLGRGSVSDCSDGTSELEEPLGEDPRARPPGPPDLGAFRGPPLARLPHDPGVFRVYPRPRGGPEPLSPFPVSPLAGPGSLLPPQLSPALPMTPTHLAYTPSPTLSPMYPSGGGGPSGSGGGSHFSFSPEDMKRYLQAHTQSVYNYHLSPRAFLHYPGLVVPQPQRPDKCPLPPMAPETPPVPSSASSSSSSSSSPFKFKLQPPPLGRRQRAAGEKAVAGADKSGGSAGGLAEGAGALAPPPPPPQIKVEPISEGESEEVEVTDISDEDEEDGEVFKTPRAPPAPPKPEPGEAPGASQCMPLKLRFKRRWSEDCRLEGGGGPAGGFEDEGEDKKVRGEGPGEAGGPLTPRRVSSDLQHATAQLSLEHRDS
In a few lines:
(§1)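 Binding signal is each hexamer's read frequency for a factor divided by its frequency in the tag-only sample. The factors were GST-fused human transcription factors from yeast, captured on glutathione beads, DNA-barcoded and pooled with that sample. Pools were incubated with 200 nmole of a random double-stranded 16-mer DNA library in Tris/NaCl/DTT/glycerol buffer at room temperature for 30 min, then washed, crosslinked with 0.1% formaldehyde, proximity-ligated with BsaI/T4 ligase (1 h, 37 °C), PCR-amplified and sequenced on an Illumina NextSeq500.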

Experiment [2] addresses T2, ETV3L (Homo sapiens, UniProt Q6ZN32 1-361).
T2 sequence: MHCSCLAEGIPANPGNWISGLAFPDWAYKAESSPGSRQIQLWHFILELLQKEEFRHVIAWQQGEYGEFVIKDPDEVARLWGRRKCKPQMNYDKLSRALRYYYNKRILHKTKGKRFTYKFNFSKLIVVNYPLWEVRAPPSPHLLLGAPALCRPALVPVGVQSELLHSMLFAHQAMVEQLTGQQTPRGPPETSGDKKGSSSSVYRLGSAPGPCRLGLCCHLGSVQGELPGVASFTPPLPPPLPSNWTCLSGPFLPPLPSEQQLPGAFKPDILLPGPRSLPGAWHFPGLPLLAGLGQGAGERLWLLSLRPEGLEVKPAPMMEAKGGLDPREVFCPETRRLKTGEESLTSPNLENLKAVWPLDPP
An outline of the steps: as §1

Experiment [3] deals with T3, ETS2 (Homo sapiens, UniProt P15036 1-469).
T3 sequence: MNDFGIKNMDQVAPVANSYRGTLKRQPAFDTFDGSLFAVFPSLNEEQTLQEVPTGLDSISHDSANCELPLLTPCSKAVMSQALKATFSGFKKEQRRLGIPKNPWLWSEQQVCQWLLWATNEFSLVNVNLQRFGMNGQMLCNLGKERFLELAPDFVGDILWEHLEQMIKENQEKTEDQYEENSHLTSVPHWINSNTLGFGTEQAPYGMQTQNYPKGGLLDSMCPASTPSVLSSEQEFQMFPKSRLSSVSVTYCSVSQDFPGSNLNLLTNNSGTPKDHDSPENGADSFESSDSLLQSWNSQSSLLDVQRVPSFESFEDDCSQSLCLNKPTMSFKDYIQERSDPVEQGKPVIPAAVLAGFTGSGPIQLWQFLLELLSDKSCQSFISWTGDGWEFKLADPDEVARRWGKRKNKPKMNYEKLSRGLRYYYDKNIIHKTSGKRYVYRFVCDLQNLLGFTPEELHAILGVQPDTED
An outline of the steps:
as §1

For experiment [4], the target named is T4, SPDEF (Homo sapiens, UniProt O95238 1-335).
T4 sequence: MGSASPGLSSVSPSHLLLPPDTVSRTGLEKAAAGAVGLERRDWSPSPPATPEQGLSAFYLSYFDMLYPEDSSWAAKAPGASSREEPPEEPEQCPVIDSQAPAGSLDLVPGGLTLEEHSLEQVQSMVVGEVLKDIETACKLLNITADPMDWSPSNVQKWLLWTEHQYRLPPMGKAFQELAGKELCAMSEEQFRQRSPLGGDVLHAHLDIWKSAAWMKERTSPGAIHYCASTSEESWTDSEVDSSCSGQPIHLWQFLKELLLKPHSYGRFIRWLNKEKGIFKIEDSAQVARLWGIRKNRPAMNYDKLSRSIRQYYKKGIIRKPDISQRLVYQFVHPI
An outline of the steps:
as §1

Experiment [5] concerns the target T5, ETV7 (Homo sapiens, UniProt Q9Y603 1-341).
T5 sequence: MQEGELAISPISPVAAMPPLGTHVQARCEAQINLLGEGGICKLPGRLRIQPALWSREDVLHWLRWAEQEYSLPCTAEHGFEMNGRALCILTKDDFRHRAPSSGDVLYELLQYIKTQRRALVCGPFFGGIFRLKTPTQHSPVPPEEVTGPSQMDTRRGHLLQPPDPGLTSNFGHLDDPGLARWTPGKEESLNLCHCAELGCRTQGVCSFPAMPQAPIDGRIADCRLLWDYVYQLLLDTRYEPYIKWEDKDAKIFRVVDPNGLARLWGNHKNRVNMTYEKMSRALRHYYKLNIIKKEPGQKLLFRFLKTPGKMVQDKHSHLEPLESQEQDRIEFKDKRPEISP
An outline of the steps: as §1

Experiment [6] deals with T6, ELF5 (Homo sapiens, UniProt Q9UKW6-2 1-255).
T6 sequence: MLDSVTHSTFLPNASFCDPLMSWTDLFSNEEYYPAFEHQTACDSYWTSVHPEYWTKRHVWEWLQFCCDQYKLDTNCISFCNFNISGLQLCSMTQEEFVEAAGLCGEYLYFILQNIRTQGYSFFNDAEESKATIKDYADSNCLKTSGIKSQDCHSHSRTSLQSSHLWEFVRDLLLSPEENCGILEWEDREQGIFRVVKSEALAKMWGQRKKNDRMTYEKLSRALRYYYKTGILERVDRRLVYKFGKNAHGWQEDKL
An outline of the steps:
as §1

The target of experiment [7] is T7, ETV3 (Homo sapiens, UniProt P41162-2 1-143).
T7 sequence: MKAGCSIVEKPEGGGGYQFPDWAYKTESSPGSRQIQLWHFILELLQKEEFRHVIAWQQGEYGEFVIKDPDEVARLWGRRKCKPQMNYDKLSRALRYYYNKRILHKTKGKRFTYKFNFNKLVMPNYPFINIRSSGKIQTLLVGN
In a few lines: as §1

Experiment [8] has as its target ETV6 (Homo sapiens, UniProt P41212 1-452). In a few lines:
as §1

Chain of ETV6 (P41212 whole entry): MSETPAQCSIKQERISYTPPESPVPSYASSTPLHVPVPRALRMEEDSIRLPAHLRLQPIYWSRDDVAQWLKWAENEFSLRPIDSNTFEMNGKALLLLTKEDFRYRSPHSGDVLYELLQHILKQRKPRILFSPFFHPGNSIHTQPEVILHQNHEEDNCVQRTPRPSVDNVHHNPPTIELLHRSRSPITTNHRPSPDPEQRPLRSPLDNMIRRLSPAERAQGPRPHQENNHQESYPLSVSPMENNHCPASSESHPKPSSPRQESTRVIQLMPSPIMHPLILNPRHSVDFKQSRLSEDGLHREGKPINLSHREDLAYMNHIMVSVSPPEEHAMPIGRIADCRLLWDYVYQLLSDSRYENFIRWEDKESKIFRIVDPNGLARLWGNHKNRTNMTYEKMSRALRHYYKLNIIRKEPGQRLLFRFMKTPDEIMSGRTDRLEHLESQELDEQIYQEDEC

For TGGTAA, the binding signal in experiment [1] is 1.27 fold enrichment (6-mer frequency, TF over GST control); in experiment [2], 1.25 fold enrichment (6-mer frequency, TF over GST control); in experiment [3], 1.32 fold enrichment (6-mer frequency, TF over GST control); in experiment [4], 1.19 fold enrichment (6-mer frequency, TF over GST control); in experiment [5] it was 1.4 fold enrichment (6-mer frequency, TF over GST control); in experiment [6], 1.23 fold enrichment (6-mer frequency, TF over GST control). Further, the binding signal was 1.15 fold enrichment (6-mer frequency, TF over GST control) in experiment [7] and 1.25 fold enrichment (6-mer frequency, TF over GST control) in experiment [8].

Regarding AGCCTT, the binding signal was 1.21 fold enrichment (6-mer frequency, TF over GST control) in experiment [1]; 1.11 fold enrichment (6-mer frequency, TF over GST control) in experiment [2]; 1.07 fold enrichment (6-mer frequency, TF over GST control) in experiment [3]; 1.02 fold enrichment (6-mer frequency, TF over GST control) in experiment [4]; 1.1 fold enrichment (6-mer frequency, TF over GST control) in experiment [5]; 1.1 fold enrichment (6-mer frequency, TF over GST control) in experiment [6]. In addition, the binding signal is 1.18 fold enrichment (6-mer frequency, TF over GST control) in experiment [7] and 1.08 fold enrichment (6-mer frequency, TF over GST control) in experiment [8].

As for AACAAC, the binding signal is 1.35 fold enrichment (6-mer frequency, TF over GST control) in experiment [1]; 1.25 fold enrichment (6-mer frequency, TF over GST control) in experiment [2]; 1.33 fold enrichment (6-mer frequency, TF over GST control) in experiment [3]; 1.27 fold enrichment (6-mer frequency, TF over GST control) in experiment [4]; 1.3 fold enrichment (6-mer frequency, TF over GST control) in experiment [5]; 1.28 fold enrichment (6-mer frequency, TF over GST control) in experiment [6]. Moreover, the binding signal in experiment [7] was 1.37 fold enrichment (6-mer frequency, TF over GST control); in experiment [8], 1.35 fold enrichment (6-mer frequency, TF over GST control).

Take TAACAC: the binding signal in experiment [1] is 1.22 fold enrichment (6-mer frequency, TF over GST control); in experiment [2], 1.24 fold enrichment (6-mer frequency, TF over GST control); in experiment [3] it was 1.29 fold enrichment (6-mer frequency, TF over GST control); in experiment [4], 1.28 fold enrichment (6-mer frequency, TF over GST control); in experiment [5], 1.21 fold enrichment (6-mer frequency, TF over GST control); in experiment [6], 1.2 fold enrichment (6-mer frequency, TF over GST control). The binding signal in experiment [7] was 1.22 fold enrichment (6-mer frequency, TF over GST control); in experiment [8], 1.19 fold enrichment (6-mer frequency, TF over GST control).

On to CTGTTC, for which the binding signal is 1.52 fold enrichment (6-mer frequency, TF over GST control) in experiment [1]; 1.31 fold enrichment (6-mer frequency, TF over GST control) in experiment [2]; 1.44 fold enrichment (6-mer frequency, TF over GST control) in experiment [3]; 1.29 fold enrichment (6-mer frequency, TF over GST control) in experiment [4]; 1.42 fold enrichment (6-mer frequency, TF over GST control) in experiment [5]; 1.52 fold enrichment (6-mer frequency, TF over GST control) in experiment [6]. Further, the binding signal is 1.51 fold enrichment (6-mer frequency, TF over GST control) in experiment [7] and 1.44 fold enrichment (6-mer frequency, TF over GST control) in experiment [8].

As for CTTCCC, the binding signal in experiment [1] was 1.94 fold enrichment (6-mer frequency, TF over GST control); in experiment [2], 2.18 fold enrichment (6-mer frequency, TF over GST control); in experiment [3], 2.32 fold enrichment (6-mer frequency, TF over GST control); in experiment [4] it was 2.14 fold enrichment (6-mer frequency, TF over GST control); in experiment [5], 1.95 fold enrichment (6-mer frequency, TF over GST control); in experiment [6] it was 3.61 fold enrichment (6-mer frequency, TF over GST control). Also, the binding signal was 2.3 fold enrichment (6-mer frequency, TF over GST control) in experiment [7] and 2.54 fold enrichment (6-mer frequency, TF over GST control) in experiment [8].

For the sequence CCTGAT, the binding signal was 1.5 fold enrichment (6-mer frequency, TF over GST control) in experiment [1]; 1.36 fold enrichment (6-mer frequency, TF over GST control) in experiment [2]; 1.46 fold enrichment (6-mer frequency, TF over GST control) in experiment [3]; 1.59 fold enrichment (6-mer frequency, TF over GST control) in experiment [4]; 1.29 fold enrichment (6-mer frequency, TF over GST control) in experiment [5]; 1.64 fold enrichment (6-mer frequency, TF over GST control) in experiment [6]. The binding signal was 1.43 fold enrichment (6-mer frequency, TF over GST control) in experiment [7] and 1.41 fold enrichment (6-mer frequency, TF over GST control) in experiment [8].

Consider TCCTCC, for which the binding signal in experiment [1] is 1.46 fold enrichment (6-mer frequency, TF over GST control); in experiment [2], 1.55 fold enrichment (6-mer frequency, TF over GST control); in experiment [3], 1.51 fold enrichment (6-mer frequency, TF over GST control); in experiment [4], 1.61 fold enrichment (6-mer frequency, TF over GST control); in experiment [5], 1.44 fold enrichment (6-mer frequency, TF over GST control); in experiment [6], 2.04 fold enrichment (6-mer frequency, TF over GST control). Further, the binding signal in experiment [7] is 1.55 fold enrichment (6-mer frequency, TF over GST control); in experiment [8], 1.51 fold enrichment (6-mer frequency, TF over GST control).

For the origin of these results see paper PMC7862700, “An all-to-all approach to the identification of sequence-specific readers for epigenetic DNA modifications on cytosine”.
